Measurements: article PMC10668032, “Altered binding affinity of SIX1-Q177R correlates with enhanced WNT5A and WNT pathway effector expression in Wilms tumor”
Whole data set: some 33,000 sequences, median “e-score” near -0.05, cut for the highest 2% near 0.38. What follows is part of a selection rich in the highest values, with near analogues and random picks from the rest.

Target: T1, SIX1-Q177R homeodomain (human, UniProt Q15475 108-198, Q177R)
T1 sequence: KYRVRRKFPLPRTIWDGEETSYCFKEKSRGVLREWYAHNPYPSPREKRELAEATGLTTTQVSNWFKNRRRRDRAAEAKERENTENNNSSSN
Assay: universal protein binding microarray; Universal all-10-mer PBM (8x60K, AMADID 030236), 300 nM GST-tagged protein, Alexa Fluor 488 anti-GST; buffer, salt, pH and temperature not stated (as in Berger); high values mean tight binding
Settings: protein: ivt; tags: N-terminal GST; dsDNA, one strand shown
Outline: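 Homeodomains carrying a GST tag were produced by in vitro transcription/translation, then quantified by anti-GST western blot against a recombinant GST standard curve. Duplicate applications at 300 nM final concentration were made to universal 'all 10-mer' protein binding microarrays in 8×60K format. The Universal PBM Analysis Suite was used to express binding as 8-mer E-scores.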

Row | Sequence | binding signal
1 | CACCTGAA | 0.2354 ± 0.0017 E-score
2 | CCGGATCA | 0.176 ± 0.0156 E-score
3 | GGTGTCTA | 0.468 ± 0.0105 E-score
4 | CCCGGTCG | 0.212 ± 0.00566 E-score
5 | CGTACACC | 0.483 ± 0.00107 E-score
6 | TATTTACA | 0.311 ± 0.0362 E-score
7 | AAACAACA | 0.166 ± 0.016 E-score
8 | ATTGATAC | 0.196 ± 0.00402 E-score
9 | CCCCAAAC | 0.197 ± 0.0113 E-score
10 | TAGCGACA | 0.172 ± 0.00519 E-score
11 | GGACACTA | 0.358 ± 0.00739 E-score
12 | ATACACCG | 0.472 ± 0.00491 E-score
13 | CGGTGTTA | 0.4847 ± 0.00334 E-score
14 | AACACGAT | 0.358 ± 0.00931 E-score
15 | CAGCGTTA | 0.187 ± 0.0162 E-score
16 | ACTTCTAC | 0.182 ± 0.0104 E-score
17 | GGGTGCCA | 0.2 ± 0.0639 E-score
18 | CCCCCGGG | 0.195 ± 0.00105 E-score
19 | AGTGTACC | 0.414 ± 0.00528 E-score
20 | GTGTACAA | 0.4291 ± 0.00333 E-score
21 | GATACTGC | 0.158 ± 0.0138 E-score
22 | GGTATCTA | 0.216 ± 0.0361 E-score
23 | AGTGTCCA | 0.348 ± 0.00804 E-score
24 | CTGTACAC | 0.41165 ± 0.000233 E-score
25 | CACTACGC | 0.166 ± 0.0306 E-score

Row | Sequence | binding signal
26 | CTCCCCGC | 0.168 ± 0.0157 E-score
27 | CCCCTTAC | 0.245 ± 0.00846 E-score
28 | ACCACACA | 0.196 ± 0.00984 E-score
29 | CACCCCTC | 0.3928 ± 0.00375 E-score
30 | CACCACCA | 0.329 ± 0.0106 E-score
31 | GTGTCCCA | 0.442 ± 0.019 E-score
32 | GCGGTCGA | 0.152 ± 0.00747 E-score
33 | CACTCGTA | 0.152 ± 0.0172 E-score
34 | AAAAACAC | 0.368 ± 0.0203 E-score
35 | ACCGACCC | 0.192 ± 0.0372 E-score
36 | CCAGACAC | 0.37 ± 0.0149 E-score
37 | GTGTCCTA | 0.4 ± 0.0124 E-score
38 | ACGGGTGC | 0.237 ± 0.00406 E-score
39 | CGTGTCAA | 0.409 ± 0.00885 E-score
40 | CACACTCA | 0.21 ± 0.0192 E-score
41 | AACCGTGT | 0.3792 ± 0.0033 E-score
42 | CGACACAG | 0.251 ± 0.0668 E-score
43 | AATCTGAC | 0.17 ± 0.00849 E-score
44 | AGCACCGG | 0.206 ± 0.0351 E-score
45 | CAGTGTAA | 0.42 ± 0.0273 E-score
46 | ACACTGGC | 0.379 ± 0.00546 E-score
47 | ATAGTGTC | 0.3846 ± 0.00175 E-score
48 | CGGGTGGC | 0.178 ± 0.0577 E-score
49 | AGTGTGCC | 0.159 ± 0.0249 E-score
50 | GTGGGTCA | 0.166 ± 0.0309 E-score

Row | Sequence | binding signal
51 | GTAACATA | 0.196 ± 0.0373 E-score
52 | GGGTGCGA | 0.181 ± 0.00744 E-score
53 | CCCACCCA | 0.204 ± 0.0309 E-score
54 | ATGTGTAC | 0.23 ± 0.0242 E-score
55 | CCCGGATA | 0.164 ± 0.0511 E-score
56 | AATTGGTG | 0.221 ± 0.00776 E-score
57 | TGATAACA | 0.153 ± 0.0108 E-score
58 | CGGTATAC | 0.165 ± 0.00282 E-score
59 | CTGACTCC | 0.2326 ± 0.00123 E-score
60 | ACACACCT | 0.386 ± 0.00817 E-score
61 | CTGGTGTC | 0.4826 ± 0.00371 E-score
62 | GACCCGGA | 0.184 ± 0.0271 E-score
63 | GGGTTGTA | 0.169 ± 0.0161 E-score
64 | ACGCCACT | 0.159 ± 0.00951 E-score
65 | ATAGAGTC | 0.202 ± 0.0331 E-score
66 | GAGTGCAC | 0.195 ± 0.00266 E-score
67 | CGGGGTAG | 0.221 ± 0.00415 E-score
68 | GCACCGAC | 0.225 ± 0.017 E-score
69 | CACGGACA | 0.298 ± 0.0109 E-score
70 | ATGACCCC | 0.318 ± 0.0237 E-score
71 | ACCAGAAT | 0.161 ± 0.0505 E-score
72 | CGCCACAC | 0.314 ± 0.0118 E-score
73 | CCACCGGA | 0.203 ± 0.037 E-score
74 | ACCGTGTC | 0.428 ± 0.0209 E-score
75 | CCACCCCC | 0.209 ± 0.0542 E-score

Row | Sequence | binding signal
76 | ATTACCCC | 0.294 ± 0.00817 E-score
77 | CCCAATAC | 0.17 ± 0.00354 E-score
78 | ATACACTG | 0.392 ± 0.00512 E-score
79 | GACCCGAC | 0.193 ± 0.052 E-score
80 | CACGTGCC | 0.225 ± 0.0142 E-score
81 | CTAACACC | 0.478 ± 0.00653 E-score
82 | ACACACCC | 0.39 ± 0.0201 E-score
83 | GCTAACCC | 0.186 ± 0.00969 E-score
84 | TGTTGAAA | 0.219 ± 0.0411 E-score
85 | ACACTTGC | 0.363 ± 0.0273 E-score
86 | ACACACGT | 0.27 ± 0.0195 E-score
87 | CACTAGTC | 0.208 ± 0.0318 E-score
88 | AAGGTATC | 0.251 ± 0.0701 E-score
89 | ACCCCCAG | 0.23 ± 0.0356 E-score
90 | CCGGGTTC | 0.22 ± 0.0235 E-score
91 | GGATACCA | 0.327 ± 0.00751 E-score
92 | CACTTACG | 0.206 ± 0.0274 E-score
93 | AGGTGTCG | 0.4794 ± 0.00471 E-score
94 | ACACGTAG | 0.325 ± 0.012 E-score
95 | ATCGGCAC | 0.175 ± 0.0126 E-score
96 | TCTACACA | 0.194 ± 0.0545 E-score
97 | ACCGCCCC | 0.157 ± 0.0585 E-score
98 | GCACTATA | 0.191 ± 0.0272 E-score
99 | ACCCGCCC | 0.243 ± 0.0168 E-score
100 | AGTCACAC | 0.326 ± 0.0101 E-score

Row | Sequence | binding signal
101 | CACCAGGA | 0.25 ± 0.00664 E-score
102 | ATGGTACA | 0.18 ± 0.0214 E-score
103 | ATGGCCGA | 0.155 ± 0.00984 E-score
104 | GCTGAACA | 0.169 ± 0.0308 E-score
105 | CACCTCCG | 0.344 ± 0.00638 E-score
106 | CTGTACCC | 0.183 ± 0.0197 E-score
107 | CGGTGTAC | 0.4872 ± 0.00266 E-score
108 | AACACGGT | 0.383 ± 0.0148 E-score
109 | AGTGTACG | 0.407 ± 0.00139 E-score
110 | GTATCAAA | 0.159 ± 0.0425 E-score
111 | GAACGACA | 0.238 ± 0.0152 E-score
112 | GGGAACAC | 0.368 ± 0.0116 E-score
113 | ACCTGCCT | 0.198 ± 0.0238 E-score
114 | CCGGTGTC | 0.4894 ± 0.00404 E-score
115 | GGTGTAAC | 0.482 ± 0.00603 E-score
116 | CACCTATA | 0.301 ± 0.00719 E-score
117 | GGGGCGTA | 0.159 ± 0.0113 E-score
118 | ATTCGCAA | 0.162 ± 0.0131 E-score
119 | AAAACACC | 0.437 ± 0.0129 E-score
120 | AAACACTG | 0.344 ± 0.0208 E-score
121 | CACCTCAG | 0.26 ± 0.0094 E-score
122 | ACCAATAC | 0.1574 ± 0.000269 E-score
123 | CACGTCAC | 0.16 ± 0.0113 E-score
124 | CCGGTGCA | 0.203 ± 0.0164 E-score
125 | AACACTTA | 0.328 ± 0.0332 E-score

Row | Sequence | binding signal
126 | GGCGAGAC | 0.168 ± 0.0212 E-score
127 | CCCGGTGC | 0.154 ± 0.0105 E-score
128 | ATAGTGTG | 0.188 ± 0.00817 E-score
129 | GGCACCAC | 0.215 ± 0.0174 E-score
130 | GGTGCGTA | 0.161 ± 0.0186 E-score
131 | ACATCGTG | 0.151 ± 0.0256 E-score
132 | AGGTGTAG | 0.473 ± 0.00747 E-score
133 | CCGGATCG | 0.199 ± 0.0134 E-score
134 | CCCCTGAC | 0.271 ± 0.0456 E-score
135 | GTACGCTA | 0.153 ± 0.0129 E-score
136 | AGTATCAT | 0.259 ± 0.0404 E-score
137 | ATACACTA | 0.364 ± 0.0337 E-score
138 | CGTGTGCC | 0.168 ± 0.0218 E-score
139 | GAGCGACA | 0.185 ± 0.0595 E-score
140 | AGAGTGTC | 0.412 ± 0.00919 E-score
141 | GCACCATA | 0.174 ± 0.00986 E-score
142 | GACGCCCC | 0.182 ± 0.00373 E-score
143 | CGCTTACA | 0.196 ± 0.0288 E-score
144 | AGTGTCAG | 0.4435 ± 0.00254 E-score
145 | CGGAGTAC | 0.229 ± 0.00578 E-score
146 | ACACCAGC | 0.4638 ± 0.00122 E-score
147 | GAGTAACA | 0.24 ± 0.0048 E-score
148 | CCGGGGAA | 0.18 ± 0.0043 E-score
149 | CTACTCCA | 0.242 ± 0.00788 E-score
150 | CACTCCAA | 0.161 ± 0.0414 E-score

Row | Sequence | binding signal
151 | AGCACCCA | 0.159 ± 0.0296 E-score
152 | GGTGTCAC | 0.4915 ± 0.00356 E-score
153 | TCCTTACA | 0.222 ± 0.0176 E-score
154 | CCGACCCC | 0.24 ± 0.0393 E-score
155 | CAGGTGTC | 0.474 ± 0.0095 E-score
156 | ACCGTGCC | 0.179 ± 0.0325 E-score
157 | CGCCGTGC | 0.188 ± 0.0146 E-score
158 | AGGGTGTG | 0.4 ± 0.015 E-score
159 | CGGCTACG | 0.164 ± 0.00561 E-score
160 | GGTGTAGA | 0.4728 ± 0.00114 E-score
161 | GACGCCAC | 0.201 ± 0.00624 E-score
162 | CATGACAC | 0.4733 ± 0.00427 E-score
163 | AGAGTGTG | 0.247 ± 0.0115 E-score
164 | CAGGATAC | 0.168 ± 0.0209 E-score
165 | ACACTGCG | 0.383 ± 0.00512 E-score
166 | ACCCAACA | 0.251 ± 0.0117 E-score
167 | CCGAACCG | 0.175 ± 0.0143 E-score
168 | ACCGACTC | 0.204 ± 0.0477 E-score
169 | ACTGTGCA | 0.195 ± 0.0266 E-score
170 | CATGATAC | 0.287 ± 0.0236 E-score
171 | ACCTTACA | 0.192 ± 0.02 E-score
172 | CGGATCCG | 0.183 ± 0.00497 E-score
